Assay outcomes as filed in PubChem.
Compounds with a hit are over-represented: about 2.7% of the library has one in this group of screens.
CFTR F508del cor – CFTR F508del correction in bronchial cells; CFBE cells, YFP halide quenching; stimulated with forskolin plus potentiator P3; % fluorescence drop versus neutral controls; hit rate 0.36% among 350,000; activity (quench increase), % at 7.58 µM;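 active = mean added fluorescence quench of at least 8% versus neutral control, with both replicates also reaching 8%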;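 note: cells transiently co-express mutant CFTR-F508del with the halide-sensitive YFP; corrector assay measuring rescue of mutant channel to the surface after 24 h compound exposure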
EWS-Fli block – EWS/Fli transcriptional activity inhibition. hit rate 0.67% among 350,000. AID 651661. A673 NR0B1-luciferase reporter, viability-normalised. inhibition, % at 12.6 µM;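 active = mean inhibition of at least 50% after viability correction, with every replicate also passing that limit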;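 note: firefly luciferase signal divided by Alamar Blue viability fluorescence both relative to DMSO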
HIV Env fusion – HIV envelope-mediated fusion inhibition | HeLa-JRFL Env/CEM21 cell fusion, luciferase | inhibition, % at 12.3 µM | hit rate 1.1% among 360,000 | AID 651610;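 active = mean replicate inhibition score of at least 50 and every replicate individually at or above 50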;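 note: 0% = plate neutral controls and 100% = maraviroc near 300 nM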
PGC1a acetyl inh – PGC1a acetylation modulation, inhibitor mode; U2OS PGC1a acetylation, AlphaScreen anti-acetyl-lysine; with virally co-expressed GCN5 acetyltransferase; hit rate 0.17% among 350,000; inhibition, % at 15.6 µM;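 active = every replicate shows inhibition of at least 40%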;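 note: 0% = neutral control wells and 100% = positive control wells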
PAX8 inh HTS – lowers PAX8-driven luciferase in RMG-I cells; RMG-I TPO-luciferase reporter, SteadyGlo, 24 h; AID 652154; hit rate 1.2% among 360,000; inhibition, % at 12.6 µM;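 active = mean replicate inhibition at least 60% with every replicate also reaching 60%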;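 note: luciferase light reporting Pax8 driven TPO promoter activity; plate controls were median of neutral control wells for no effect and mitoxantrone controls for full effect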
GSIS activator – GLuc luminescence reporter in INS-1E cells, primary screen for activators of glucose-dependent secretion of insulin. activation, % at 16.6 µM. AID 743287. INS-1E GLuc reporter insulin secretion, 2-3 h. hit rate 0.61% among 370,000;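 active = lowest replicate activation of at least 40%, so every replicate reaches that level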;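 note: 0% = median of neutral control wells and 100% = median of IBMX positive control wells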
Active calls of the source: *; · = not tested or not shown; ! = not confirmed by another sample; [ ] = dose if it differs, or a comment.

SMILES | CFTR F508del cor | EWS-Fli block | HIV Env fusion | PGC1a acetyl inh | PAX8 inh HTS | GSIS activator
COC(=O)c1cc(S(=O)(=O)NCC2CCN(Cc3cc(C)ccc3C)CC2)c[nH]1 | 1.4 | 4.7 | 0.1 | 4.4 | -14.7 | 54.5*
O=C1c2ccccc2C(=O)c2c1cccc2N(CCO)CCO | 13.0* | -27.4 | 3.3 | 9.1 | -8.3 | 5.9
CC[C@]1(C(=O)OC)[C@H]2C(=O)N(Cc3ccccc3)C(=O)[C@H]2[C@H]2CN=C(SCc3ccc(C(=O)OC)cc3)N21 | -0.4 | -1.8 | 32.3 | -4.3 | -2.2 | -15.0
CN1CCN(C(=O)CCN2C(=O)S/C(=C/c3ccc(Cl)cc3)C2=O)CC1 | 1.5 | -10.9 | 24.2 | · | -7.6 | -2.8
C[C@@H]1CN([C@H](C)CO)C(=O)c2cccc(NS(=O)(=O)c3cn(C)cn3)c2O[C@H]1CN(C)C(=O)NC1CCCCC1 | -2.0 | -7.4 | · | 6.0 | · | 1.2
COc1ccc(CCN2CCC(Nc3nc4ccccc4n3Cc3ccc(F)cc3)CC2)cc1 | -1.4 | 33.0 | -6.8 | -5.1 | 73.7* | 25.3
C[C@@H]1CN([C@@H](C)CO)C(=O)c2cc(NC(=O)Nc3ccc(F)cc3)ccc2O[C@@H](C)CCCCO[C@@H]1CN(C)Cc1ccc(C(F)(F)F)cc1 | -4.1 | 8.5 | 28.2[16.7 µM] | -6.3 | 79.8* | 7.8
O=C(c1cccs1)N1C[C@H](O)[C@@H](n2cc(C3CC3)nn2)C[C@@H]1c1ccccc1 | 1.4 | 17.8 | 8.8 | -7.8 | 97.8* | -11.4
Cc1ccccc1NC(=S)NNc1ncc(C(F)(F)F)cc1Cl | · | · | -3.6 | -6.7 | 6.3 | ·
Cc1ccc(S(=O)(=O)Nc2ccc3c(c2)C(=O)N([C@@H](C)CO)C[C@H](C)[C@@H](CN(C)C(=O)Nc2ccc(C(F)(F)F)cc2)OCCCC[C@H](C)O3)cc1 | 2.2 | 11.6 | 68.5*[16.7 µM] | -2.9 | 78.9* | 23.2
COC(=O)CN(C(=S)Nc1ccc(F)cc1)C1CC(=O)N(c2ccc(OC)cc2)C1=O (stereo not given) | · | · | 71.2* | -6.6 | · | ·
O=c1cc(-c2ccc(O)c(O)c2)oc2cc(O)cc(O)c12 | 8.0* | 40.2 | -52.7 | · | -79.8 | ·
Cc1cc(C)nc(Nc2n[nH]c(COc3ccccc3)n2)n1 | · | · | · | -27.0 | · | ·
O=C1N[C@H](Cc2ccccc2)COCc2cnnn2CC[C@@H]1Cc1cccc(Cl)c1 | · | · | · | · | · | -0.4
COc1ccc(NC(=O)Nc2ccc3c(c2)C(=O)N([C@@H](C)CO)C[C@H](C)[C@H](CN(C)Cc2ccccc2)OCCCC[C@H](C)O3)cc1 | 2.9 | 8.7 | 86.0*[16.7 µM] | -6.7 | 14.3 | -26.2
C[C@@H]1CN([C@@H](C)CO)C(=O)c2ccccc2-c2ccccc2CO[C@H]1CN(C)C(=O)[C@H](C)c1ccccc1 | -2.0 | -0.2 | 3.3[16.7 µM] | -10.2 | -20.6 | 11.4
CN(C[C@@H]1N[C@H](CO)[C@H]1c1ccccc1)C(=O)c1ccccn1 | 8.6* | 3.4 | · | -2.3 | -19.9 | 3.4
O=C(Nc1nc2ccc(F)cc2s1)C1=COCCO1 | -1.1 | 68.7* | -23.2 | · | 12.8 | 5.3
C=C1C(=O)O[C@@H]2[C@H]3O[C@]3(C)CC/C=C(\C)CC[C@@H]12 | 0.2 | 1.6 | 22.9 | · | 101.1* | -13.1
Cc1ccc(S(=O)(=O)N(C)C[C@@H]2OCCCC[C@H](C)Oc3ccc(NC(=O)Nc4ccc(F)cc4)cc3C(=O)N([C@@H](C)CO)C[C@H]2C)cc1 | -2.0 | 15.2 | 0.6[16.7 µM] | 4.8 | 6.6 | -31.5
CCOc1ccc(Nc2nc(N)nc(CCl)n2)cc1 | -2.1 | 48.4 | -138.3 | 6.0 | 109.9* | ·
C/C=C/c1cnc2c(c1)C(=O)N([C@@H](C)CO)C[C@H](C)[C@H](CN(C)Cc1cccc(C(=O)O)c1)O2 | -2.7 | -3.9 | · | 7.9 | -14.3 | 13.5
C[C@@H]1CN([C@H](C)CO)C(=O)c2cc(NC(=O)Nc3ccccc3)ccc2O[C@@H](C)CCCCO[C@H]1CN(C)C(=O)Nc1ccc(C(F)(F)F)cc1 | -0.1 | 24.4 | · | -2.1 | 84.2* | 5.4
CC(C)CSc1nc2c(c(=O)[nH]c(=O)n2C)n1CCc1ccccc1 | · | · | · | -10.9 | · | 71.3*
CCOc1cc(C(=S)N2CCCC2)ccc1O | -3.0 | -3.5 | -23.0 | -6.1 | 9.5 | 17.0
SMILES | CFTR F508del cor | EWS-Fli block | HIV Env fusion | PGC1a acetyl inh | PAX8 inh HTS | GSIS activator
O=C(O)c1ccc(Nc2nc3c(s2)CCCC3)cc1 | · | 66.8* | 38.0 | 0.3 | 66.6* | -9.2
O=C1C(Cl)=C(NC(=O)c2ccccc2)C(=O)C(Cl)=C1NC(=O)c1ccccc1 | -7.7 | 30.4 | -14.4 | 15.9 | 79.9* | 23.9
Cc1ccc(C(=O)CC(=O)c2cccc(F)c2)c(O)c1 | · | · | 61.4* | 2.4 | · | ·
C[C@@H]1CN(C)C(=O)c2cc(N)ccc2O[C@@H]1CN(C)C | · | · | · | · | · | -3.1
CCOc1ccc(C)cc1S(=O)(=O)n1cnc2ccccc21 | 9.9* | 59.0* | 11.5 | 2.2 | -2.5 | -2.8
CCC(=O)N1CCN(c2ccc(Cl)cc2NC(=O)c2ccc([N+](=O)[O-])o2)CC1 | -0.4 | 26.9 | 41.9 | -61.7 | 27.2 | 10.0
CC(C)NC(=O)Nc1ccc2c(c1)C(=O)N([C@@H](C)CO)C[C@H](C)[C@@H](CN(C)C(=O)Nc1ccc3c(c1)OCO3)OCCCC[C@H](C)O2 | -1.3 | -8.4 | -21.9[16.7 µM] | -3.4 | -10.5 | 1.7
C[C@H]1CN([C@@H](C)CO)C(=O)c2cccc(NC(=O)CCCCCC(=O)Nc3ccccc3N)c2O[C@@H]1CN(C)Cc1ccc(-c2ccccc2)cc1 | 7.0 | -5.7 | · | -18.9 | 36.5 | 0.7
COCC(=O)N1CCC2(CC1)CN(Cc1cccc(OC)c1)[C@H](CO)c1c2c2ccc(OC)cc2n1C | · | · | · | · | · | 0.4
Cc1noc(C)c1NC(=O)N(C)C[C@@H]1OCCCC[C@H](C)Oc2ccc(NS(=O)(=O)c3ccc(F)cc3)cc2C(=O)N([C@@H](C)CO)C[C@H]1C | -1.7 | 1.2 | 9.9[16.7 µM] | · | -5.1 | 5.5
C=CCNc1cc(C)oc(=O)c1C(=O)CC | 4.0 | -10.5 | -11.5 | -1.4 | 1.0 | 42.6
Cc1nn(C)cc1NC(=O)C[C@H]1CC[C@@H]2[C@H](COc3ccc(NC(=O)C4CCOCC4)cc3C(=O)N2C)O1 | · | 1.0 | 9.3[16.7 µM] | · | -19.9 | 9.3
Cc1ccc(S(=O)(=O)Nc2ccc3c(c2)C(=O)N([C@H](C)CO)C[C@H](C)[C@@H](CN(C)S(=O)(=O)c2ccc(C)cc2)OCCCC[C@H](C)O3)cc1 | -1.7 | 6.6 | -84.1[16.7 µM] | 2.0 | 82.9* | -15.3
O=C(CCN1CCC(c2ccccc2)C1)c1ccc2c(c1)OCCO2 (stereo not given) | 0.9 | -3.4 | 3.2 | -11.6 | 76.3* | ·
Fc1cccc(CN2C[C@@H]3N[C@H](C2)C3c2ccc(-c3ccccc3)cc2)c1 (stereo not given in full) | 1.9 | -7.0 | · | 96.9*! | 89.0*! | -10.6
CCCNC(=O)N(C)C[C@@H]1Oc2ncc(-c3ccc(OC)cc3)cc2C(=O)N([C@H](C)CO)C[C@@H]1C | 2.1 | -12.1 | -1.1[16.7 µM] | -7.3 | · | 7.3
O=C(CCN1C(=O)/C(=C/c2cccs2)SC1=S)N1CCCCC1 | 2.4 | 10.8 | -3.3 | 4.6 | 69.5* | 1.0
CCn1c(COc2ccc(C)cc2)nnc1SCC(=O)Nc1cc(OC)ccc1OC | · | · | 58.0* | 18.3 | · | ·
COc1ccc(NC(=O)N(C)C[C@H]2OCCCC[C@@H](C)Oc3ccc(NC(=O)C4CCCCC4)cc3C(=O)N([C@H](C)CO)C[C@H]2C)cc1 | 1.6 | 5.3 | 3.3[16.7 µM] | -20.0 | · | -6.4
Cc1cccc(CN2CCN(CC(=O)NCCCN3CCN(c4ccc(F)cc4)CC3)C2=O)c1 | · | · | 58.7* | 7.7 | · | ·
Cc1ccc(N(CC(O)Cn2c3ccccc3c3ccccc32)S(C)(=O)=O)cc1 (stereo not given) | 4.7 | 1.7 | · | -7.9 | · | -6.5
C[C@H]1CCCCO[C@@H](CN(C)C(=O)Nc2ccc(C(F)(F)F)cc2)[C@@H](C)CN([C@@H](C)CO)C(=O)c2cc(NC(=O)Nc3ccc(F)cc3)ccc2O1 | 8.3* | -7.5 | 6.7[16.7 µM] | 5.2 | 1.7 | 23.8
O=C(C[C@H]1CC[C@H]2NC[C@H](O)COC[C@@H]2O1)Nc1nccs1 | 2.2 | 3.3 | -1.5[16.7 µM] | 15.6 | 8.6 | 6.2
